Inconclusive results are not listed. The source made the active and inactive calls. The calls were made as follows: active = hit-call score of the fitted dose curve at least 0.9, where 1 is the maximum; inconclusive = response in the unintended direction; inactive = score below 0.9.
Target: Estrogen receptor (Homo sapiens) (UniProt P03372)
Assay: ATG_ERa_TRANS: Attagene TRANS-FACTORIAL HepG2 Assay for human Estrogen Receptor alpha (ERa) (AID 2282970)
Settings: HepG2 Attagene TRANS ERa GAL4 reporter, mRNA
Procedure: ATG_TRANS is a cell-based, multiplexed-readout assay that uses HepG2, a human liver cell line, with measurements taken at 24 hours after chemical dosing in a 24-well plate.ATG_ERa_TRANS is one of 30 assay component(s) measured or calculated from the ATG_TRANS assay. It is designed to make measurements of mRNA induction, a form of inducible reporter, as detected with fluorescence intensity signals by Reverse transcription polymerase chain reaction (RT-PCR) and Capillary electrophoresis technology.Data from the assay component ATG_ERa_TRANS was analyzed into 1 assay endpoint. This assay endpoint, ATG_ERa_TRANS, was analyzed in the positive analysis fitting direction relative to DMSO as the negative control and baseline of activity. Using a type of inducible reporter, measures of mRNA for gain-of-signal activity can be used to understand the reporter gene at the transcription factor-level as they relate to the gene ESR1. Furthermore, this assay endpoint can be referred to as a primary readout, because this assay has produced multiple assay endpoints where this one serves a reporter gene function. To generalize the intended target to other relatable targets, this assay endpoint is annotated to the nuclear receptor intended target family, where the subfamily is steroidal.
Human liver HepG2 cells are transiently transfected with multiple reporter transcription units (MRTUs) in 6-well plates using FuGene 6 reagent (Roche; 3 ml FuGene/1 mg DNA). The MRTU constructs are regulated by a cis-regulating element (promoter). […] A major difference between the CIS and TRANS system is that in CIS activities of endogenous TFs are measured, whereas the TRANS assay evaluates changes in activities of exogenous, chimeric NR-Gal4 proteins. […] At the end of 24 hour incubation, total RNA was isolated using TriZol reagent (Invitrogen). The isolated RNA is then reverse-transcribed using oligo(dT) primer and Mo-MLV reverse transcriptase (Invitrogen) with DNAse I (Ambion) treatment for 30 min. The one-tenth of the produced cDNA was amplified by PCR using Taq DNA polymerase (Invitrogen) and two reporter sequence-specific primers. The PCR products were fluorescently labeled by primer extension with 6-arboxyfluorescein (6-FAM) 5'-labeled reporter sequence-specific primer (2 min at 95 C, 20 s at 68 C and 10 min at 72 C) and these products were digested with 5U of HpaI (New England Biolabs) for 2h at 37 C. […] The raw capillary electrophoresis data was processed using Attagraph software (Attagene).

Chain of Estrogen receptor (Homo sapiens) (P03372 whole entry, looked up): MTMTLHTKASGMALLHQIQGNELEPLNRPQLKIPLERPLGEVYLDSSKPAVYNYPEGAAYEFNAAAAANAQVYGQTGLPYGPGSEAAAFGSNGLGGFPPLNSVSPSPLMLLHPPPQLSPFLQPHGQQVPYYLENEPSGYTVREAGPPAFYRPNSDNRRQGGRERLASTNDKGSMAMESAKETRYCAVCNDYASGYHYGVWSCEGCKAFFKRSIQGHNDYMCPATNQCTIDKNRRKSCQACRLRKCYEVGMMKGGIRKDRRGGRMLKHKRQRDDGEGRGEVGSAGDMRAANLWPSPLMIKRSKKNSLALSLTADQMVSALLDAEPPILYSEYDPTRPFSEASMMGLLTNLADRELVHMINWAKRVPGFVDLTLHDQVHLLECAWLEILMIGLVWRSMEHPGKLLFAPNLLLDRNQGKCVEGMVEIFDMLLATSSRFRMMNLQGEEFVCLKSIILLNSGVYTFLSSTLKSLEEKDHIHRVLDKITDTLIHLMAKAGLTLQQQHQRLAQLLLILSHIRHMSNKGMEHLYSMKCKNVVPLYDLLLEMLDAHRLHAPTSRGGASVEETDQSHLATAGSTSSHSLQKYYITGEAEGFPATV

| SMILES | outcome | AC50 |
| --- | --- | --- |
| CC(C)CC(=O)O | inactive |  |
| NC(N)=Nc1nc(CSCCC(N)=NS(N)(=O)=O)cs1 | inactive |  |
| CCCC(=O)OC/C=C(\C)CCC=C(C)C | inactive |  |
| c1ccc2c(c1)Oc1ccccc1S2 |  | 27.9 µM (active) |
| CCCCCCCCCCCCCCCCCC[N+](C)(C)C | inactive |  |
| O=C1CCCCCCCCCCCCCC1 |  | 26.5 µM (active) |
| c1cc[c]([Bi]([c]2ccccc2)[c]2ccccc2)cc1 |  | 4.16 µM (active) |
| COC(OC)C(C)c1ccccc1 (configuration not stated) | inactive |  |
| CCC(C)NC(N)=O (configuration not stated) | inactive |  |
| O=[N+]([O-])c1ccc2nc[nH]c2c1 | inactive |  |
| CN1CCCC1 | inactive |  |
| CC(=O)c1nccs1 |  | 39.3 µM (active) |
| CCCc1c(OCCCCc2nn[nH]n2)ccc(C(C)=O)c1O | inactive |  |
| COc1ccc2ccccc2c1 | inactive |  |
| CCCCCCC1CCC(=O)O1 (configuration not stated) | inactive |  |
| Oc1ccc(Oc2ccccc2)cc1 |  | 1.44 µM (active) |
| Oc1ccc(Cl)cc1C1CCCC1 |  | 4.12 µM (active) |

Source: PubChem BioAssay (EPA / NIEHS)
